Holding throughout (test): yeast three-hybrid, YBZ-1, SC-Leu-His + 0.5 mM 3-AT, 4 days
Holding throughout (details): tags: N-Gal4 AD-HA kept; label: inside an RPR1-promoter hybrid RNA with tandem MS2 sites; ssRNA

One assay concerns the target PUM1 PUF domain R7-KGQ (Homo sapiens, UniProt Q14671 828-1176, S1079K;N1080G;E1083Q). A digest of the protocol: (§1)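 The interaction score is the log change in how often each variant appears, from input to selection. Frequencies came from PCR-amplified, Illumina-sequenced repeat regions of Pumilio-1 PUF domain libraries grown in strain YBZ-1 (LexA–MS2 coat fusion, HIS3 reporter) alongside matching RNA elements. Input plates were SC-Leu and selection plates were SC-Leu-His + 0.5 mM 3-AT, each for four days, and the log2 calculation used a pseudocount of 1 where a variant was absent.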

The target of the next assay is PUM1 PUF domain R7-RQN (Homo sapiens, UniProt Q14671 828-1176, S1079R;N1080Q;E1083N). The essentials: as §1
Chain of PUM1 PUF domain R7-RQN (Q14671 828-1176 S1079R/N1080Q/E1083N): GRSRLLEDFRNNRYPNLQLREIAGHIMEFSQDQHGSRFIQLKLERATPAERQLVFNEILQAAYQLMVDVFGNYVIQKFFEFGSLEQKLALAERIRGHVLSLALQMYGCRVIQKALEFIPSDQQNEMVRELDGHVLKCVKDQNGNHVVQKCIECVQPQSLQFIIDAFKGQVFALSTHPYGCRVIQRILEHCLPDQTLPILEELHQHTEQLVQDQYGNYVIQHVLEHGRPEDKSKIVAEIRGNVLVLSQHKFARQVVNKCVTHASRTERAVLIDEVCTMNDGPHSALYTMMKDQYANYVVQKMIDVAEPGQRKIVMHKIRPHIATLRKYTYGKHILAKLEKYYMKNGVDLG
In another assay the target is PUM1 PUF domain R5-GHS (Homo sapiens, UniProt Q14671 828-1176, C1007G;R1008H;Q1011S). A digest of the protocol: as §1
For the next assay, the target named is PUM1 PUF domain R5-WHV (Homo sapiens, UniProt Q14671 828-1176, C1007W;R1008H;Q1011V). The essentials: as §1
For another assay, the target named is T1, PUM1 PUF domain R6-TFS (Homo sapiens, UniProt Q14671 828-1176, N1043T;Y1044F;Q1047S).
T1 sequence: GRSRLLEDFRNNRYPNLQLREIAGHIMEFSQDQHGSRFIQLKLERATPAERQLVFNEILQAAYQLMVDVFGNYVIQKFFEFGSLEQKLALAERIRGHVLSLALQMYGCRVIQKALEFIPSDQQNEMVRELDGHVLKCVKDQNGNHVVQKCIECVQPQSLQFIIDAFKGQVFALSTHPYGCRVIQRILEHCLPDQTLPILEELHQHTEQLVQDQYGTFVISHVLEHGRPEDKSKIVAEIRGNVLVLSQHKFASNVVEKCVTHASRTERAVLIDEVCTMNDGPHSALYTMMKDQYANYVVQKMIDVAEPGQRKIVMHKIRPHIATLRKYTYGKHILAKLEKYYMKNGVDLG
A digest of the protocol:
as §1

Another assay deals with PUM1 PUF domain R8-LFQ (Homo sapiens, UniProt Q14671 828-1176, N1122L;Y1123F). The essentials: as §1
Chain of PUM1 PUF domain R8-LFQ (Q14671 828-1176 N1122L/Y1123F): as the sequence (Q14671 828-1176 S1079R/N1080Q/E1083N) above, with R252S, Q253N, N256E, N295L, Y296F counted along it
Another assay addresses PUM1 PUF domain R5-RWF (Homo sapiens, UniProt Q14671 828-1176, C1007R;R1008W;Q1011F). A digest of the protocol: as §1
For a further assay, the target named is PUM1 PUF domain R3-MCR (Homo sapiens, UniProt Q14671 828-1176, C935M;R936C;Q939R). The essentials: as §1
A further assay addresses PUM1 PUF domain R3-LSE (Homo sapiens, UniProt Q14671 828-1176, C935L;R936S;Q939E). The essentials: as §1

Chain of PUM1 PUF domain R5-RWF (Q14671 828-1176 C1007R/R1008W/Q1011F): as the sequence (Q14671 828-1176 S1079R/N1080Q/E1083N) above, with C180R, R181W, Q184F, R252S, Q253N, N256E counted along it
Chain of PUM1 PUF domain R3-LSE (Q14671 828-1176 C935L/R936S/Q939E): as the sequence (Q14671 828-1176 S1079R/N1080Q/E1083N) above, with C108L, R109S, Q112E, R252S, Q253N, N256E counted along it
Chain of PUM1 PUF domain R7-KGQ (Q14671 828-1176 S1079K/N1080G/E1083Q): as the sequence (Q14671 828-1176 S1079R/N1080Q/E1083N) above, with R252K, Q253G, N256Q counted along it

As for “GGCUAGAACUAGUGGAUCCCCCGGCGCCCGGCGGCUCGAGCCCGGGUAAGUUUAAAUAGUCUGCAUGCCGCCGGGCGCCAUGCCUGCAGGUCGACUCUAGAAAACAUG”, the values for the binding signal with PUM1 PUF domain R7-KGQ and with PUM1 PUF domain R7-RQN were 5.56 log2 enrichment (interaction score) and 3.78 log2 enrichment (interaction score), respectively.
On to “GGCUAGAACUAGUGGAUCCCCCGGCGCCCGGCGGCUCGAGCCCGGGUAAGUGUAAAUAGUCUGCAUGCCGCCGGGCGCCAUGCCUGCAGGUCGACUCUAGAAAACAUG”, for which the binding signal with PUM1 PUF domain R5-GHS is 3.25 log2 enrichment (interaction score); in the assay with PUM1 PUF domain R5-WHV, 1.26 log2 enrichment (interaction score); with PUM1 PUF domain R6-TFS, 4.51 log2 enrichment (interaction score).
On to “GGCUAGAACUAGUGGAUCCCCCGGCGCCCGGCGGCUCGAGCCCGGGUAAGCGUAAAUAGUCUGCAUGCCGCCGGGCGCCAUGCCUGCAGGUCGACUCUAGAAAACAUG”, for which the binding signal in the assay with PUM1 PUF domain R8-LFQ was 2.86 log2 enrichment (interaction score).
On to “GGCUAGAACUAGUGGAUCCCCCGGCGCCCGGCGGCUCGAGCCCGGGUAAGUGUUAAUAGUCUGCAUGCCGCCGGGCGCCAUGCCUGCAGGUCGACUCUAGAAAACAUG”, for which the binding signal in the assay with PUM1 PUF domain R5-RWF was 4.13 log2 enrichment (interaction score).
Regarding “GGCUAGAACUAGUGGAUCCCCCGGCGCCCGGCGGCUCGAGCCCGGGUAAGUGUCAAUAGUCUGCAUGCCGCCGGGCGCCAUGCCUGCAGGUCGACUCUAGAAAACAUG”, the binding signal with PUM1 PUF domain R5-WHV was 2.8 log2 enrichment (interaction score).
Regarding “GGCUAGAACUAGUGGAUCCCCCGGCGCCCGGCGGCUCGAGCCCGGGUAAGUGUAAUUAGUCUGCAUGCCGCCGGGCGCCAUGCCUGCAGGUCGACUCUAGAAAACAUG”, in the assay with PUM1 PUF domain R3-MCR, the binding signal is 4.47 log2 enrichment (interaction score).
Consider “GGCUAGAACUAGUGGAUCCCCCGGCGCCCGGCGGCUCGAGCCCGGGUAAGUGUAAGUAGUCUGCAUGCCGCCGGGCGCCAUGCCUGCAGGUCGACUCUAGAAAACAUG”, for which, in the assay with PUM1 PUF domain R3-LSE, the binding signal is 2.76 log2 enrichment (interaction score).
With “GGCUAGAACUAGUGGAUCCCCCGGCGCCCGGCGGCUCGAGCCCGGGUAAGUCUAAAUAGUCUGCAUGCCGCCGGGCGCCAUGCCUGCAGGUCGACUCUAGAAAACAUG”, the binding signal with PUM1 PUF domain R7-RQN was 0.64 log2 enrichment (interaction score).
